Sampled rows, rich in hits. Any-hit rate of the full collection: about 7.1%.
Marburg entry: Marburg virus entry inhibition. Marburg virus pseudotype entry/binding inhibition, cell-based. Potency, µM (highest dose often 49.2 µM), without a hit: at the highest dose activity change, negative = inhibition, actives largely listed as inhibitors. 18,000 compounds, 6.5% hits
Lassa entry: blocks Lassa virus binding or cell entry; Lassa virus pseudotyped entry inhibition, cell-based qHTS; Potency, µM (doses to about 49.2 µM), without a hit: at the top dose activity change, negative = inhibition, actives largely listed as inhibitors; 18,000 compounds, 4.1% hits
An asterisk follows results filed as active; ? = inconclusive; . = no result given; ! = not active in a repeat; [ ] = remark or other dose. The call rests on the fitted dose curve; tested in HEK293 cells. On the % scale 0 is the no-effect control and ±100 the full control effect; potency means the concentration at half of the fitted maximal effect.

SMILES | Marburg entry | Lassa entry
C#CCCOC(=O)N1C2=NC3=C(C(=O)N(Cc4ccc5c(c4)OCO5)C3=O)C3N(C)c4ccccc4[C@]23C[C@H]1CO (stereo partly specified) | -23%[8.59 µM] | .
CN(C)C1CCN(CCCOc2ccc(-c3ccc(C#N)cc3)cc2)C1 (stereo unspecified) | 11µM* | ?
O=C(OCc1cn([C@H]2CN(C(=O)C3CCCCC3)[C@@H](c3ccccc3)C[C@H]2O)nn1)c1ccccc1 | ? | -28%
O=C(c1cccs1)N1C[C@@H](n2cc(-c3ccc(F)cc3)nn2)[C@@H](O)C[C@@H]1c1ccc(Cl)cc1 | ? | -27%
C=CCC1=C(C)C(OC(=O)C2C(C=C(C)C)C2(C)C)CC1=O (stereo unspecified) | ? | 28µM*
COc1cc(OC)c2c(-c3cccc(/C=C/c4ccc(F)cc4)c3)cc(=O)oc2c1 | 20% | 3%
CC(C)C[C@H](NC(=O)[C@H](CC(C)C)NC(=O)[C@H](Cc1ccccc1)NC(=O)[C@@H](N)CO)C(=O)N[C@@H](CCCN=C(N)N)C(=O)N[C@@H](CC(N)=O)C(=O)O | 9% | -2%
CC[C@@H](C)[C@H](NS(=O)(=O)c1ccc(F)cc1Br)C(=O)OC | 22% | 5%
CCCC=Cc1ccc(CN2C(CC(C)C)C(=O)N(Cc3cn(CCC4OCCO4)nn3)CCS2(=O)=O)cc1 (stereo unspecified) | ? | 3%
C[C@]12CCC3C(CC[C@]4(O)CC(O)CC[C@@]34C=O)[C@]1(O)CCC2C1=CC(=O)OC1 (stereo partly specified) | 10µM* | 11µM*
CCCCCC(=O)N1C[C@@H](O)[C@H](n2cc(-c3ccc(F)cc3)nn2)C[C@H]1c1ccc(C)cc1 | -9% | 10%
CC1CC(C)C(=O)[C@H](C(O)CC2CC(=O)NC(=O)C2)C1 (stereo partly specified) | 2.5µM* | 5.6µM*
N[C@@H](Cc1ccc(O)c(O)c1)C(=O)O | 7.9µM*! | ?
O=C(NCCN1CCOCC1)c1cnn(-c2nccc(-c3ccccc3C(F)(F)F)n2)c1C1CC1 | -11% | -8%
CCCCCCCCCCC[C@@H]1C[C@H]2C=CCO[P@@](=O)(O1)O2 | 35% | .
CCCCCCCCC(=O)NCc1ccc(O)c(OC)c1 | 5% | 0%
COc1cc2c3cc1Oc1cc(ccc1O)CC1c4c(cc(OC)c(O)c4Oc4ccc(cc4)CC3N(C)CC2)CC[N+]1(C)C (stereo unspecified) | -4% | 2%
COc1cc(/C=C/C(=O)c2cccs2)cc(OC)c1OC | ? | 32µM*
O=C([C@@H]1C[C@@H](Sc2nc3ccccc3[nH]2)CN1CC1CCCCC1)N1CCOCC1 | 1% | -6%
NS(=O)(=O)c1ccc(N=Nc2c(O)[nH]c3ccc(-c4cnco4)cc23)cc1 | 36% | ?
NC[C@@H]1O[C@H](C23CC4CC(CC(C4)C2)C3)Cc2c1ccc(O)c2O | 13µM* | ?
CCCCCc1cc(O)c2c(c1)OC(C)(C)[C@@H]1CCC(C)=C[C@@H]21 | -23% | 35µM*
CCN1CCCC1CNC(=O)c1cc(S(N)(=O)=O)ccc1OC (stereo unspecified) | 3% | 17%
CNCCCCc1cnc(C)c2[nH]c3ccccc3c12 | 11µM* | ?
CN1CCN(C2CN(Cc3ccccc3)S(=O)(=O)C2)CC1 (stereo unspecified) | 21% | 13%
SMILES | Marburg entry | Lassa entry
COc1ccc(COC(=O)NN=C2C[C@@H](O)[C@@H](O)[C@@H]3[C@H]4C(=O)N(C5CCCCC5)C(=O)[C@@H]4CC[C@@H]23)cc1 | -29%[8.59 µM] | .
COC(=O)C(C(C)=O)[C@@H](NC(=O)NCc1ccccc1)c1ccccc1 (stereo partly specified) | 25%[8.59 µM] | 15%[8.59 µM]
COc1ccc(CC2NC[C@H](O)[C@H]2OC(C)=O)cc1 (stereo partly specified) | 0.32µM* | 0.32µM*
COc1ccccc1N1CCN(CCCCN2C(=O)CCC2=O)CC1 | -5% | 2%
COc1ccc(-c2[nH]ncc2CN2CCOc3c(cc(-c4cccc(OC)n4)cc3OC)C2)cc1 | -3% | -12%
CN1CCN(c2nc(-c3cccc(NS(C)(=O)=O)c3)nc3ccccc23)CC1 | -29% | 22%
CC1OC(=O)C(C(C)C)NC(=O)C(C(C)C)OC(=O)C(C(C)C)NC(=O)C(C)OC(=O)C(C(C)C)NC(=O)C(C(C)C)OC(=O)C(C(C)C)NC(=O)C(C)OC(=O)C(C(C)C)NC(=O)C(C(C)C)OC(=O)C(C(C)C)NC1=O (stereo unspecified) | 89µM* | 0.13µM*
CCCC=Cc1ccc(CN2C(C(C)C)C(=O)N(Cc3cn(Cc4ccco4)nn3)CCS2(=O)=O)cc1 (stereo unspecified) | ? | -10%
CC1=C[C@@H](COCc2ccccc2)O[C@@]2(C1)C(=O)N(Cc1ccc(Br)cc1)c1ccccc12 | 4%[8.59 µM] | -10%[8.59 µM]
CC=COC(=O)N[C@@H](c1ccccc1)[C@]1(C(=O)OCC)CCCC1=O | 2%[8.59 µM] | 9%[8.59 µM]
CCCCC/C=C/C=C1/C(=O)C=C[C@@H]1C/C=C\CCCC(=O)O | ? | 16µM*!
Cc1cccc(C)c1Nc1oc(-c2ccccc2)nc1C(C)(C)C | 2%[8.59 µM] | 17%[8.59 µM]
COC(=O)Nc1nc2ccc(C(=O)c3cccs3)cc2[nH]1 | 1.1µM*! | ?
CNc1ccc2oc(C[C@@H]3OC4(CC[C@@H]3C)O[C@H](C(C)C(=O)c3ccc[nH]3)[C@H](C)C[C@H]4C)nc2c1C(=O)O (stereo partly specified) | 5.6µM* | ?
C[C@H]1CN(CCc2ccccc2)C(=O)[C@H]1CC(=O)Nc1ccc(Br)cc1 | -8% | .
COc1cc2ncn(-c3cc(OCCc4ccccc4)c(C(N)=O)s3)c2cc1OC | ? | 7.9µM*
Fc1ccc(-c2c(-c3ccncc3)nc3n2CCS3)cc1 | ? | 34%
C=C1C(=O)O[C@@H]2[C@H]3O[C@]3(C)CC/C=C(\C)CC[C@@H]12 | 4µM* | 4.5µM*
COC(=O)[C@H]1O[C@@H](c2cc(OC)c(C)c(OC)c2O)[C@H](C)[C@@H](O)[C@@H]1C | 32%[8.59 µM] | .
CC(=O)Nc1cc(C(=O)N2CC3(C)CC2CC(C)(C)C3)cc2ncn(CCc3ccccn3)c12 (stereo unspecified) | 5% | 7%
C=CC[C@]1(C(=O)OC)C=C[C@H](C)[C@@H](c2ccccc2)N1C(=O)C(F)(F)F | -15%[8.59 µM] | 10%[8.59 µM]
COc1cc(O)c(C(=O)C=Cc2ccc3c(c2)OCO3)c(OC)c1 | 10%[8.59 µM] | 12%[8.59 µM]
C[C@H](N)[C@H](O)c1cccc(O)c1 | 1%[17.8 µM] | -3%[17.8 µM]
C[C@]12CC[C@H](OS(=O)(=O)O)CC1=CC[C@@H]1[C@@H]2CC[C@]2(C)C(=O)CC[C@@H]12 | -8% | -7%
COc1cccc(Nc2nccc(-c3cnn4ncccc34)n2)c1 | 0.32µM* | ?
SMILES | Marburg entry | Lassa entry
O=C(O)CN(CC(=O)O)CC1=CC2C(=CC1=O)Oc1cc(O)c(CN(CC(=O)O)CC(=O)O)cc1C21OC(=O)c2ccccc21 (stereo unspecified) | -12% | 9%
OCCOCCN1CCN(C2=Nc3ccccc3Sc3ccccc32)CC1 | -10% | -24%
COC(=O)/C=C\C(=O)N[C@@H]1CC[C@@]2(O)[C@H]3Cc4ccc(O)c5c4[C@@]2(CCN3CC2CC2)[C@@H]1O5 | 28µM* | ?
c1ccc(Nc2ncc(-c3ccccc3)o2)cc1 | -41% | 5µM*
NC(=O)c1ccc([N+](=O)[O-])cc1Cl | 9% | 2%
CC(N)C(O)c1ccc(O)c(O)c1 (stereo unspecified) | 11µM*! | -8%
COC1=C[C@H](C(=O)NCCNC(C)=O)[C@@]2(C)Cc3ccccc3[C@@H]2CC1=O | -20%[8.59 µM] | .
OCc1c[nH]c2ccccc12 | 32µM*! | 32µM*!

From PubChem BioAssay
